Bioassay records from PubChem BioAssay.
A selection: hits, their analogues and other compounds. The true share with any hit is near 21%.
Sm TGR block: S. mansoni TGR enzyme inhibition. Q962Y6. purified TGR, DTNB reduction, TNB absorbance 405 nm. Potency, µM (titrated, usually from 114 µM), without a hit: top-dose activity change, negative = inhibition, actives largely listed as inhibitors. hit rate 3% among 360,000. AID 485364; also: potency is read from the fitted curve at half-maximal effect; % is scaled to controls: 0 for no effect and ±100 for the full control effect; nearly all actives have a fitted effect of over 60% in size
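First, TGR (20 nM dispensed) and NADPH were mixed with compound. Second, a 15 min room-temperature incubation followed. Third, further NADPH and then DTNB were added to start the reaction. Finally, TNB absorbance was monitored kinetically.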
Pf growth 96h: inhibits malaria parasite growth, 96 h. P. falciparum luciferase reporter growth, 96 h. Potency, µM (highest dose often 28.7 µM), inactives show at the highest dose activity change, negative = inhibition, actives largely listed as inhibitors. hit rate 6.9% among 320,000. AID 504834; also: potency is read from the fitted curve at half-maximal effect; % is scaled to controls: 0 for no effect and ±100 for the full control effect
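Delayed-death screen, second-generation endpoint: infected erythrocytes, 2% hematocrit, 0.05% parasitemia final; 96 hours at 37 C, 5% CO2; luciferase detection reagent; luminescence decrease equals reduced growth.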
NS1 inh: blocks influenza NS1 protein function; hit rate 0.4% among 270,000; AID 2326; Potency, µM (series often up to 46.1 µM), inactives show at the highest dose activity, positive = more growth; calls by dose curve; also: potency is read from the fitted curve at half-maximal effect; actives are rising curves; nearly all actives have a fitted effect of over 50% in size
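In this qHTS, NS1 from influenza A is expressed in budding yeast, where it slows growth. Cells are switched from glucose to 2% galactose medium (pH 6.0, -URA), treated with compound, and growth recovery is read at OD600.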
Pf growth 48h: inhibits P. falciparum growth in the first generation, 48 h | P. falciparum luciferase growth in erythrocytes, 48 h | Potency, µM (titrated, usually from 28.7 µM), inactives show top-dose activity change, negative = inhibition, most hits filed as inhibitors | hit rate 5.9% among 310,000 | AID 504832; also: potency is read from the fitted curve at half-maximal effect; % is scaled to controls: 0 for no effect and ±100 for the full control effect
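Luminescence readout; reporter = integrated firefly luciferase in P. falciparum. RBC culture at 2% hematocrit, 0.1% parasitemia final, 37 C/5% CO2; decreased signal taken as growth inhibition.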
Shiga toxin inh: inhibitors of Shiga toxin in Vero cells | inhibition, % at 38.7 µM | Vero cells, Shiga toxin protein synthesis inhibition reporter | hit rate 9.2% among 290,000; in the data active = inhibition mostly above about 28%, no sharp cut-off; inactive = mostly below about 43%; also: 0% is about no effect
Cycloheximide cs: counter-screen hit for Shiga toxin inhibitors, cycloheximide | AID 2314 | cell reporter, cycloheximide protein synthesis inhibition counterscreen | hit rate 12% among 300,000 | max response, %; in the data active = max response mostly above about 13%, no sharp cut-off; inactive = mostly below about 14%; also: read at 38.3 µM for the half of the compounds with a filed dose; 0% is about no effect
Active calls of the source: *; ? = inconclusive; . = not tested or not shown; + = active, no number; [ ] = dose if it differs, or a comment. Unless noted, calls follow the shape of the dose curve; as a rule, active = well fitted curve in the direction sought with a large enough effect; inconclusive = small, poorly fitted or top-dose-only effect, or another doubt; inactive = no such curve, though single readings can be large; an effect the other way counts as inactive or inconclusive.

SMILES	Sm TGR block	Pf growth 96h	NS1 inh	Pf growth 48h	Shiga toxin inh	Cycloheximide cs
Cc1ccc(OCCCCNC(C)c2ccccc2)c(C)c1 (centres undefined)	7%	?	-19%	?	.	-5
O=C(NCC(c1ccco1)N1CCCC1)c1ccc(Cl)cc1 (centres undefined)	-14%	0.93µM*	-8%	.	3	1
COc1ccc(S(=O)(=O)NC2CC2)cc1Cl	-6%	2.3µM*	10%	-23%	.	-2
Cc1cc(N2CCN(Cc3nc(-c4ccc(F)cc4)oc3C)CC2)cc(C)n1	-20%	12µM*	3%	?	13	-1
CC(=O)c1ccc(NC(=O)c2cnn3ccccc23)cc1	-5%	10µM*	-13%	.	55*	44*
CCN1CCC(=NNC(=O)c2ccco2)CC1	0%	58%	3%	.	53*	56*
COC(=O)C1=C(C)NC(C)=C(C(=O)OCCSc2ccccc2)C1C (centres undefined)	.	.	.	.	23*	13*
CCCC(c1nnnn1Cc1ccco1)N1CCN(c2cc(Cl)ccc2C)CC1 (centres undefined)	6%	155%	-40%	10µM*	29	12
O=C(N/N=C/c1ccccc1[N+](=O)[O-])c1ccncc1	11%	0.17µM*	2%	75%	40*	21*
COc1cccc(/C=N/NC(=O)CNC(=O)c2cccnc2)c1O	-1%	19%	4%	-9%[0.00184 µM]	-11	-6
COCCN(C(=O)CCC(=O)Nc1ccccn1)C(C(=O)NCCC(C)C)c1ccc(F)cc1 (centres undefined)	-4%	-21%	-12%	22%	-5	-2
CC1=CC(C)(C)Nc2ccc(OC(=O)CN3C(=O)CCC3=O)cc21	0%	.	0%	10µM*	27	12
O=P(c1ccccc1)(c1ccccc1)C(O)c1ccccn1 (centres undefined)	-7%	25%	-2%	22%	13	-1
Cc1ccc2c(c1)c1c(c(=O)n(-c3cccc(Cl)c3)c(=O)n1CC(=O)NCC1CCCO1)n2C (centres undefined)	-11%	.	.	.	.	.
CCOc1ccc2nc(NC(=O)CC3Oc4ccccc4NC3=O)sc2c1 (centres undefined)	-3%	23%	5%	24%	55	8
CNc1oc(-c2ccc(OCc3ccccc3)cc2)nc1C#N	-13%	.	-8%	37%	38	24*
COc1ccccc1CNC(=O)CNC(=O)c1ccc(Br)o1	-22%	46%	7%	12%	-3	-3
CCc1ccc(S(=O)(=O)c2nnn3c2nc(NCc2cccc(OC)c2)c2cc(Cl)ccc23)cc1	3%	.	.	.	.	.
CCCc1ccc2oc(C(=O)NCCN3CCCC(O)C3)c(C)c2c1 (centres undefined)	0%	0%	20%	?	77*	34*
O=C(OC1CCOC1=O)c1ccccc1C(=O)c1ccc(Cl)c([N+](=O)[O-])c1 (centres undefined)	25µM*	-41%	.	?	.	.
CCC(=O)NC(Nc1nc(C)cs1)(C(=O)OC)C(F)(F)F (centres undefined)	?	-7%	6%	26%	-17	-4
COc1ccc(NC(=S)N(CCCOC(C)C)C2CCN(C(C)=O)CC2)cc1Cl	0%	7%	-9%	-29%	-1	-2
COc1ccccc1-c1nc2c(c(SCC(=O)N3CCCCC3)n1)Cc1c(CO)cnc(C)c1O2	?	1.7µM*	16%	10µM*	-1	-1
COc1ccc(N(CC(=O)NCc2ccco2)S(C)(=O)=O)cc1OC	-9%	.	2%	.	-18	-6
Cc1ccccc1NC(=O)c1cccc(N2C(=O)C3C4CCC(C4)C3C2=O)c1 (centres undefined)	0%	.	7%	-13%	-13	-1
SMILES	Sm TGR block	Pf growth 96h	NS1 inh	Pf growth 48h	Shiga toxin inh	Cycloheximide cs
CC(=O)N1CCN(c2cc(N3CCc4ccccc4C3)c(F)cc2[N+](=O)[O-])CC1	-19%	?	9%	-17%	-13	-5
Cc1cc(F)ccc1NCC(=O)Nc1ccc(Br)cc1C	-4%	-24%	-20%	-5%	-7	5
Cc1ccccc1-n1nc(C)c2c(C(=O)NN)cc(-c3ccncc3)nc21	-6%	?	2%	-23%	-9	3
O=S(=O)(Cc1ccccc1)Nc1ccc(F)cc1	2%	23%	1%	17%	-8	-3
O=C1CCCC/C1=N\Nc1ccc(C2CCCCC2)cc1	-13%	0%	-5%	221%	64*	39*
CSc1c2c(nc3ncnn13)CCC2	-8%	9.3µM*	14%	?	-7	-4
CCCCn1c(CN2CCN(c3ccc(F)cc3)CC2)nc2c1c(=O)n(C)c(=O)n2C	4%	?	-15%	-1%	79	30*
COC(=O)C1=C(C)NC(=O)NC1c1ccc(-c2ccc(F)cc2)o1 (centres undefined)	14µM*	?	.	?	13	-2
Cc1ccc(S(=O)(=O)N2CCOCC2)cc1C(=O)NC1CCCC1	5%	26%	4%	5%	-4	1
COC(=O)c1cc2sc(Cl)cc2n1CC(=O)N1CCCc2ccccc21	-8%	21%	-10%	10µM*	-2	-3
CCCn1c(CCC(=O)Nc2ccc(OCC)cc2)nc2cccnc21	-1%	.	.	.	.	.
O=C(c1cc(S(=O)(=O)N2CCN(c3ccccc3)CC2)ccc1Cl)N1CCCCCCC1	-5%	?	.	?	.	.
CCOC(=O)c1cc(-c2ccccc2)sc1NC(=O)C(C)OC(=O)c1cccnc1Cl (centres undefined)	-8%	9.3µM*	-5%	-4%	-15	-3
O=C(c1ccccc1N1CCOCC1)N1CCCC(Nc2ccc(F)cc2)C1 (centres undefined)	-29%	-3%	-2%	-17%	19	11
CCN(CC)CC(=O)N1c2ccccc2CCc2ccc(NC(=O)c3cc(OC)c(OC)c(OC)c3)cc21	-24%	9.3µM*	1%	12µM*	9	5
Cc1sc2nc(C3CC3)nc(NCCNS(=O)(=O)c3ccccc3)c2c1C	4%	-12%	-19%	9.3µM*	-3	8
Cc1ccc(/C=C/C(=O)NCc2cccs2)cc1	3%	-16%	-5%	59%	139*	66*
COc1ccc(N2CCN(C(c3cc4cc(C)ccc4[nH]c3=O)c3nnnn3Cc3ccccc3)CC2)cc1 (centres undefined)	?	3.7µM*	8%	.	-4	-1
Cc1cccc(C)c1NC(=O)CC12CCCN1CCC2	.	6µM*	.	-9%	.	.
COc1ccc(NC(=O)C(=O)NCCCn2ccnc2)cc1	0%	9%	6%	16%	20	4
CCOC(=O)Cn1nc(-c2ccc(Cl)cc2)ccc1=O	-5%	9.3µM*	-11%	12%	-8	11
Cc1ccc(NC(=O)CSc2nc(N)cc(N)n2)cc1S(=O)(=O)N1CCOCC1	5%	?	3%	-6%	-3	-1
